The results in this text go back to ChEMBL document CHEMBL1961873, “Compounds: GSK PKIS; Assays: Nanosyn kinase panel” (2012).

For orientation: inhibition means the relative decrease from the control value, in per cent.

Experiment [1] addresses Mast/stem cell growth factor receptor Kit (Homo sapiens) (UniProt P10721). The settings on record: at 1 µM.
In experiment [2] the test system is Mast/stem cell growth factor receptor Kit (Homo sapiens), P10721 [D816V]. The settings on record: at 0.1 µM.
Experiment [3] shares this test system. Conditions: at 1 µM.
Experiment [4] relates to Mast/stem cell growth factor receptor Kit (Homo sapiens), P10721 [T670I]. The settings on record: at 0.1 µM.
The test system is the same in experiment [5]. Conditions: at 1 µM.
Experiment [6] deals with Mast/stem cell growth factor receptor Kit (Homo sapiens), P10721 [V560G]. The settings on record: at 0.1 µM.
For experiment [7] the test system is unchanged. Conditions: at 1 µM.
The target of experiment [8] is Tyrosine-protein kinase Lck (Homo sapiens) (UniProt P06239). Conditions: at 0.1 µM.
The target is the same in experiment [9]. Conditions: at 1 µM.
Experiment [10] addresses Leukocyte tyrosine kinase receptor (Homo sapiens) (UniProt P29376). The settings on record: at 0.1 µM.
The target is the same in experiment [11]. The settings on record: at 1 µM.
For experiment [12], the target named is Tyrosine-protein kinase Lyn (Homo sapiens) (UniProt P07948). The settings on record: at 0.1 µM.
Experiment [13] shares this target. The settings on record: at 1 µM.
Experiment [14] shares this target. The settings on record: at 0.1 µM. The source holds these as a separate data set.
Experiment [15] shares this target. Conditions: at 1 µM. This is another data set of the same source.
Experiment [16] deals with T1, Tyrosine-protein kinase Mer (Homo sapiens) (UniProt Q12866).
T1 sequence (whole entry): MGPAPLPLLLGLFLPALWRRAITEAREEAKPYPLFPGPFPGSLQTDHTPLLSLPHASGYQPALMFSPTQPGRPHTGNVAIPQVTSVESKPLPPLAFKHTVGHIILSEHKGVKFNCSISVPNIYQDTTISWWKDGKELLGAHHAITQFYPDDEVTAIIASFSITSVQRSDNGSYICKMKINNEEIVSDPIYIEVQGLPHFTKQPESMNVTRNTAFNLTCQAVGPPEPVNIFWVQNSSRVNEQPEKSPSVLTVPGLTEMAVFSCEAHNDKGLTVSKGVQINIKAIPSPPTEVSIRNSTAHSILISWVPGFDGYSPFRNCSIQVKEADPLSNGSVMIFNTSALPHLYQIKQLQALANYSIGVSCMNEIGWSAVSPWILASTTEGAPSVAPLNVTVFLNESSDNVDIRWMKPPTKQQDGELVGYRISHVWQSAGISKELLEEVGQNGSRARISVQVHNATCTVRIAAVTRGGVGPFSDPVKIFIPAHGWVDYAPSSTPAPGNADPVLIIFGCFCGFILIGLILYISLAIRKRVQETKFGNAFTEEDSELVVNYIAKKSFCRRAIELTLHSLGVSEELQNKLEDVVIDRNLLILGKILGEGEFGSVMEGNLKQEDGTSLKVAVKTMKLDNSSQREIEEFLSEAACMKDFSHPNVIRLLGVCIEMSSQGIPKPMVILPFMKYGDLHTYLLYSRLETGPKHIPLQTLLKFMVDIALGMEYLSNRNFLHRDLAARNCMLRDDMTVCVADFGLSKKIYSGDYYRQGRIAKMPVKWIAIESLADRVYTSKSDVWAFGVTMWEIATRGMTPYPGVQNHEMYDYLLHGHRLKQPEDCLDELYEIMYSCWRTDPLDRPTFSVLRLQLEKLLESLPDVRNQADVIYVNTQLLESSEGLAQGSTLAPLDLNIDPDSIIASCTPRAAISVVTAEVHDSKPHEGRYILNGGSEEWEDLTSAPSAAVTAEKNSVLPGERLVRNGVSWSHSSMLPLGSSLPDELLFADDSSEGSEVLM
Conditions: at 0.1 µM.

The target of experiment [17] is T1, Tyrosine-protein kinase Mer (Homo sapiens). The settings on record: at 1 µM.
Experiment [18] deals with Hepatocyte growth factor receptor (Homo sapiens) (UniProt P08581). Conditions: at 0.1 µM.
For experiment [19] the target is unchanged. Conditions: at 1 µM.
Experiment [20] deals with T2, Muscle, skeletal receptor tyrosine-protein kinase (Homo sapiens) (UniProt O15146).
T2 sequence (whole entry): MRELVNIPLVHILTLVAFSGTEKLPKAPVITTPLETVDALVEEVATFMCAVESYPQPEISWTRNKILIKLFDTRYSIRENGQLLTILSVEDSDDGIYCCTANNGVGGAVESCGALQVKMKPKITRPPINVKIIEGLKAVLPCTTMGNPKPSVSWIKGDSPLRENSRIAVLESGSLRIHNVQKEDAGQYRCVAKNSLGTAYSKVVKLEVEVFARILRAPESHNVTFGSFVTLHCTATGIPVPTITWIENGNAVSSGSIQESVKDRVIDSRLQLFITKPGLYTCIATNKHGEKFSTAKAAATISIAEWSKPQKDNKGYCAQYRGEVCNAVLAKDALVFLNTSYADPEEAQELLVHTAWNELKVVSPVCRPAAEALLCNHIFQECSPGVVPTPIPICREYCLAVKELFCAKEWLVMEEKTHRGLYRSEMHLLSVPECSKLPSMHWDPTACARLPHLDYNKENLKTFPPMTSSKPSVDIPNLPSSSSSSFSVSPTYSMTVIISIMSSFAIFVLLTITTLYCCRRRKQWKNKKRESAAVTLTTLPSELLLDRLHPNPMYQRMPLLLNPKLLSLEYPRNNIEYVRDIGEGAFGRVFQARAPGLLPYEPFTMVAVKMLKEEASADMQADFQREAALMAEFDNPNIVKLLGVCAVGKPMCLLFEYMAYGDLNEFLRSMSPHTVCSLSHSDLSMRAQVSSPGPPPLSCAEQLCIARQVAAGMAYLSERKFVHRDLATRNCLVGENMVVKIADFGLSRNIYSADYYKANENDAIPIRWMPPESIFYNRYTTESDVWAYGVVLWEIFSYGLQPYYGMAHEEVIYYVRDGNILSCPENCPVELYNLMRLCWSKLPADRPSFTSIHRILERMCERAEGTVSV
The settings on record: at 0.1 µM.

The structures appear in SMILES notation.

Mast/stem cell growth factor receptor Kit (Homo sapiens), P10721 [D816V], sequence (P10721 whole entry D816V): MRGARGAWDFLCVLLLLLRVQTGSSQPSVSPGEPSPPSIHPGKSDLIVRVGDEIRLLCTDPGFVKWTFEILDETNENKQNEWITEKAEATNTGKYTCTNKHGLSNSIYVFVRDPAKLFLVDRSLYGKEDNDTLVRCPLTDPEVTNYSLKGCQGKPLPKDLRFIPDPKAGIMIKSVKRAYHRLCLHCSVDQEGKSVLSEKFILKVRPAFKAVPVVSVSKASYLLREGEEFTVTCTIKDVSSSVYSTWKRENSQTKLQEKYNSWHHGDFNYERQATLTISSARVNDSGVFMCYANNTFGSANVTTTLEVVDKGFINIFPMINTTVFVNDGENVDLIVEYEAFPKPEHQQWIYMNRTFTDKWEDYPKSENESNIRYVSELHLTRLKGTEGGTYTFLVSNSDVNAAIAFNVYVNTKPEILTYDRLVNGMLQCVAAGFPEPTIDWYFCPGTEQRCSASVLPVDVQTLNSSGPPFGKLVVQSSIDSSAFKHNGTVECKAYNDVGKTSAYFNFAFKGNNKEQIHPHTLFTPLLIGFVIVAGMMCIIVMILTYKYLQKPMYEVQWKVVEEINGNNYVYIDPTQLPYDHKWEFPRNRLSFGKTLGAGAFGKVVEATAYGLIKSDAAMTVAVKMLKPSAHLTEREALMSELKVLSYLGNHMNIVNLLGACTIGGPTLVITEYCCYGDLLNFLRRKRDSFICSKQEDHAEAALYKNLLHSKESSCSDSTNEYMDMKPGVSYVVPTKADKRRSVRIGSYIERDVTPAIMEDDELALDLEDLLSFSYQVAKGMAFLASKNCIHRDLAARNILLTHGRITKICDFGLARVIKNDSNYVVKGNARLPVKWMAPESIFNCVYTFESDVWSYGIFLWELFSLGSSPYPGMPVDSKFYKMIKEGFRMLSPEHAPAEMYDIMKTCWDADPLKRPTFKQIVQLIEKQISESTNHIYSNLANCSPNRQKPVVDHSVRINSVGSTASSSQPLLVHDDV
Tyrosine-protein kinase Lyn (Homo sapiens), sequence (P07948 2-512 limits assumed): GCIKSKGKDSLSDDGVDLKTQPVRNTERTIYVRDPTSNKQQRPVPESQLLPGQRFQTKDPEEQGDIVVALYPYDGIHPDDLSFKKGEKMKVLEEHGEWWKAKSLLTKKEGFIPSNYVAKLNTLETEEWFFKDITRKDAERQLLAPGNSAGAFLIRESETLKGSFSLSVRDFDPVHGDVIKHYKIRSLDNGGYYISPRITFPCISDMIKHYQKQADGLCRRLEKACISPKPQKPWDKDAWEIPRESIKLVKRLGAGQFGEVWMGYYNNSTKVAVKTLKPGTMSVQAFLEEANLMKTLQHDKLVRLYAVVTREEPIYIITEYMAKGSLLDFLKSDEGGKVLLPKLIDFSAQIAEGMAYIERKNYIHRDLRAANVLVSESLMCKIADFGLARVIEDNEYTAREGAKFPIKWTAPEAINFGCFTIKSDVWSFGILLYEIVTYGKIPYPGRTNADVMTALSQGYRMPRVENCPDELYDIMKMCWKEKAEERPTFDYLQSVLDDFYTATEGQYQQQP
Mast/stem cell growth factor receptor Kit (Homo sapiens), P10721 [V560G], sequence (P10721 whole entry V560G): as the sequence (P10721 whole entry D816V) above, with V560G, V816D counted along it
Tyrosine-protein kinase Lck (Homo sapiens), sequence (P06239 2-509 limits assumed): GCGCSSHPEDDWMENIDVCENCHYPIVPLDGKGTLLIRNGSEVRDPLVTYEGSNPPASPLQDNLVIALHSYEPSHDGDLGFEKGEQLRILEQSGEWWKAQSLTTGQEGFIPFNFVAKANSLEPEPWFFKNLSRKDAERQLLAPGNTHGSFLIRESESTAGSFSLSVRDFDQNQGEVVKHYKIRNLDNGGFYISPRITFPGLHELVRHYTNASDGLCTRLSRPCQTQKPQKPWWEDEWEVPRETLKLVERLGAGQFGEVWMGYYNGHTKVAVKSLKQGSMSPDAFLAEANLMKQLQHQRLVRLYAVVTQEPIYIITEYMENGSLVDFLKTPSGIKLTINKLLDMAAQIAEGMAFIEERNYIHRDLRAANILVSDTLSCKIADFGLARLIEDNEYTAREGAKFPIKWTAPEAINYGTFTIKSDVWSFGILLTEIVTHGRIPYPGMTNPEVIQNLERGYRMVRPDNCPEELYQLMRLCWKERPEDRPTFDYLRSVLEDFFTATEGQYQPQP
Mast/stem cell growth factor receptor Kit (Homo sapiens), P10721 [T670I], sequence (P10721 whole entry T670I): as the sequence (P10721 whole entry D816V) above, with T670I, V816D counted along it
Hepatocyte growth factor receptor (Homo sapiens), sequence (P08581 whole entry): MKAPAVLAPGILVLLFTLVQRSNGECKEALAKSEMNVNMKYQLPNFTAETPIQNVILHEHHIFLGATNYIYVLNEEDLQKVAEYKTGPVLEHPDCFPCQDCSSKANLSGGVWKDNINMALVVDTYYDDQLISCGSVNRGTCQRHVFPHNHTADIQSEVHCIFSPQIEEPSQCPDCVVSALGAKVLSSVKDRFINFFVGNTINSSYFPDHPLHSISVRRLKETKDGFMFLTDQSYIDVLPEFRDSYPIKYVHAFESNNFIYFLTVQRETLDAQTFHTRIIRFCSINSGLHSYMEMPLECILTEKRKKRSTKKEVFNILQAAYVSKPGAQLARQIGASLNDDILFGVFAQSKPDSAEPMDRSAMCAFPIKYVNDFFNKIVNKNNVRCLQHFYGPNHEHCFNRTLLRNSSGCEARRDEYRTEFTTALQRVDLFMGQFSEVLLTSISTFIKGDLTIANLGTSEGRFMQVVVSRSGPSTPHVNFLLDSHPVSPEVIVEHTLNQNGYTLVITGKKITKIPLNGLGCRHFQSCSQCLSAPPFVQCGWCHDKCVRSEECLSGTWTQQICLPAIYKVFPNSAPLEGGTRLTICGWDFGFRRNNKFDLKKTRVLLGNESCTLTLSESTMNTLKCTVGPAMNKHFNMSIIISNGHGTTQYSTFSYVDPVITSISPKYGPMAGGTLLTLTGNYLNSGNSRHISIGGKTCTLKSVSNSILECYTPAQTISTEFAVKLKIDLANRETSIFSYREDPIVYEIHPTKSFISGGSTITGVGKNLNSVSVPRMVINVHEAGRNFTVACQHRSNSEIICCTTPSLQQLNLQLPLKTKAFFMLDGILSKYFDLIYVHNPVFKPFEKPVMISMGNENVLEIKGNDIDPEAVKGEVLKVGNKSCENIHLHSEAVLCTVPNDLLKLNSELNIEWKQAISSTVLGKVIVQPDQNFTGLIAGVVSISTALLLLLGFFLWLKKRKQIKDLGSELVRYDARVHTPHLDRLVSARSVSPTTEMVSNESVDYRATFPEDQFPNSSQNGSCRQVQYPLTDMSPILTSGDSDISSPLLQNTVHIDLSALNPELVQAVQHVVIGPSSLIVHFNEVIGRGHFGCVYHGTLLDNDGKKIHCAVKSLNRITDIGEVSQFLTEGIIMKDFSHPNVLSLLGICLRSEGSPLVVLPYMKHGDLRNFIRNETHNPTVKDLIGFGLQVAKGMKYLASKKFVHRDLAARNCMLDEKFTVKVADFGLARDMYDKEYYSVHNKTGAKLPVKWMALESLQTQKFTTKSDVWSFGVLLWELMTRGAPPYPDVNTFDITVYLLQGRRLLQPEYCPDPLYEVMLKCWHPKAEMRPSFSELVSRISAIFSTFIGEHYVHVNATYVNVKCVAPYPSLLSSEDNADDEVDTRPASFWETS
Leukocyte tyrosine kinase receptor (Homo sapiens), sequence (P29376 whole entry): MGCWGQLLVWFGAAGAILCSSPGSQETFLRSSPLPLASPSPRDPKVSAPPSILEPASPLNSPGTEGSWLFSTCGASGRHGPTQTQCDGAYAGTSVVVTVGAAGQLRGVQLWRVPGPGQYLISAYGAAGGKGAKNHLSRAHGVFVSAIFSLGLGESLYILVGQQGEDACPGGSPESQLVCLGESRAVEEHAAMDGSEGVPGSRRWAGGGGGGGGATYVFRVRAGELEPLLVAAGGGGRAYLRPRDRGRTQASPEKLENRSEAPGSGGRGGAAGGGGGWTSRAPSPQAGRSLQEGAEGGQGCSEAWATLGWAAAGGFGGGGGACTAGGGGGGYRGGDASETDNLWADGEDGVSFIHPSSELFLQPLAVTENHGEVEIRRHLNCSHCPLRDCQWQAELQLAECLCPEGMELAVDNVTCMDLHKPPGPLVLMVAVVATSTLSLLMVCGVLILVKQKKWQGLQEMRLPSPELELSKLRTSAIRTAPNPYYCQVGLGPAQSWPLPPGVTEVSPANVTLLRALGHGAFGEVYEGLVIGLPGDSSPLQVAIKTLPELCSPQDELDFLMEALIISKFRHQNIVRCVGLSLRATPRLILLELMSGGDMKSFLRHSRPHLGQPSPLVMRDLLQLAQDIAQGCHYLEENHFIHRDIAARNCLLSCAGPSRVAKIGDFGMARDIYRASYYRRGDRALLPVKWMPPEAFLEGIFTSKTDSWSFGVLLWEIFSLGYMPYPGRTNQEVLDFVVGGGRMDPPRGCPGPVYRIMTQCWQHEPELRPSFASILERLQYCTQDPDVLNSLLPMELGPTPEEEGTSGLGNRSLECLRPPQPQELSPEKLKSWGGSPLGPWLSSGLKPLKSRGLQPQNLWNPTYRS
Mast/stem cell growth factor receptor Kit (Homo sapiens), sequence (P10721 whole entry): as the sequence (P10721 whole entry D816V) above, with V816D counted along it

Turning to `C[C@@H](Oc1cc(-n2cnc3ccc(OC4CCN(C)CC4)cc32)sc1C(N)=O)c1ccccc1Cl`, the inhibition in experiment [1] was 5.22%; in experiment [2] it was 1.72%; in experiment [3], 6.14%; in experiment [4] it was 1.3%; in experiment [5], 6.17%; in experiment [6], -4.05%. Moreover, the inhibition is -2.87% in experiment [7]; -0.67% in [8]; 4.21% in experiment [9]; 4.01% in experiment [10]; 4.72% in experiment [11]; 3.54% in experiment [12]. The inhibition in experiment [13] amounted to 6.86%; in experiment [14], 1.68%; in experiment [15] it was 5.6%; in [16], 2.77%; in [17] it was 9.07%; in experiment [18] it was 7.84%. Further, the values for the inhibition in experiment [19] and in experiment [20] were 5.01% and 7.63%, respectively.
For the molecule `COc1cccc(-n2cnc3c(N/N=C/c4ccncc4)ncnc32)c1`, the inhibition in experiment [1] was 83.4%; in experiment [2] it was 0.1%; in experiment [3] it was 3.79%; in experiment [4] it was -2.23%; in experiment [5] it was 6.36%; in experiment [6], 3.15%. Further, the inhibition is 18.8% in [7]; 3.69% in experiment [8]; 29.3% in [9]; -1.69% in [10]; 0.9% in [11]; 7.17% in experiment [12]. The inhibition in experiment [13] was 47.2%; in experiment [14] it was 6.07%; in experiment [15], 41.6%; in [16], 0.12%; in [17], 4.47%; in experiment [18], 0.87%. Moreover, the inhibition in experiment [19] came to 6.87%; in [20] it was 2.4%.
Regarding `COc1cc(Nc2ncc(-c3ccccc3)o2)cc(OC)c1OC`, the inhibition is 98.7% in experiment [1]; 0.53% in experiment [2]; 0.05% in experiment [3]; 69.3% in experiment [4]; 94.8% in [5]; 22.2% in experiment [6]. In addition, the inhibition in [7] was determined as 80.4%; in [8], 2.17%; in experiment [9] it was 25%; in experiment [10], 0.26%; in experiment [11], 1.47%; in [12], 7.48%. The inhibition in [13] came to 47.8%; in experiment [14], 5.8%; in experiment [15], 46.5%; in experiment [16], 3.23%; in experiment [17], 3.53%; in experiment [18] it was 2.19%. Further, the inhibition turned out to be 2.13% in experiment [19] and 1.59% in experiment [20].
As for `Fc1ccc(-c2nc3n(c2-c2ccncc2)CCS3)cc1`, the inhibition in [1] is 2.15%; in experiment [2], 4.1%; in experiment [3], 1.39%; in [4] it was 2.38%; in experiment [5] it was 2.22%; in experiment [6], 0.09%. Also, the inhibition was -0.72% in experiment [7]; -2.03% in experiment [8]; 1.29% in experiment [9]; 1.98% in [10]; 2.85% in experiment [11]; 3.56% in experiment [12]. Besides, the inhibition was found to be 7.36% in experiment [13]; 1.97% in experiment [14]; 4.29% in experiment [15]; 1.16% in experiment [16]; 3.24% in experiment [17]; 8.26% in experiment [18]. Besides, the inhibition in experiment [19] was found to be 5.29%; in experiment [20], 2.08%.
For `CCC(=O)Nc1ccc(C)c(-c2ccc(C(=O)NCC3CC3)cc2)c1`, the inhibition in [1] was 4.74%; in [2], -1.54%; in experiment [3] it was 5.31%; in experiment [4] it was 2.5%; in experiment [5], 3.87%; in experiment [6], -0.17%. The inhibition in experiment [7] is -1.72%; in experiment [8] it was 2.57%; in experiment [9], 5.27%; in experiment [10] it was 4.98%; in experiment [11], 3.92%; in experiment [12] it was 4.52%. Also, the inhibition in experiment [13] worked out at 5.05%; in experiment [14], 1.69%; in experiment [15] it was 2.75%; in [16] it was 2.88%; in experiment [17], 4.95%; in [18], 6.02%. Further, the inhibition in [19] turned out to be 4.29%; in experiment [20] it was 1.96%.
